Reference: ChEMBL document CHEMBL3988442, “University of Dundee, Small-Polar-MMV Screening Library” (2021)
For some assays here: Potency and affinity values are given separately.

Experiments:
Set-up in all cases: scale not given: direction of the effect not stated beside the values
[1] = biological target: Protein translocase subunit SecA (Escherichia coli (strain K12)) (UniProt P10408); test: Assay to Identify E. coli SecA ATPase Inhibitors; type: functional; settings: 30 µM
[2] = biological target: T1, Ubiquitin-activating enzyme e1, putative (Leishmania donovani (strain BPK282A1)) (UniProt E9BSI1); test: Leishmania donovani Ubiquitin Activating Enzyme (LdE1); type: functional; settings: 30 µM
T1 sequence (whole entry): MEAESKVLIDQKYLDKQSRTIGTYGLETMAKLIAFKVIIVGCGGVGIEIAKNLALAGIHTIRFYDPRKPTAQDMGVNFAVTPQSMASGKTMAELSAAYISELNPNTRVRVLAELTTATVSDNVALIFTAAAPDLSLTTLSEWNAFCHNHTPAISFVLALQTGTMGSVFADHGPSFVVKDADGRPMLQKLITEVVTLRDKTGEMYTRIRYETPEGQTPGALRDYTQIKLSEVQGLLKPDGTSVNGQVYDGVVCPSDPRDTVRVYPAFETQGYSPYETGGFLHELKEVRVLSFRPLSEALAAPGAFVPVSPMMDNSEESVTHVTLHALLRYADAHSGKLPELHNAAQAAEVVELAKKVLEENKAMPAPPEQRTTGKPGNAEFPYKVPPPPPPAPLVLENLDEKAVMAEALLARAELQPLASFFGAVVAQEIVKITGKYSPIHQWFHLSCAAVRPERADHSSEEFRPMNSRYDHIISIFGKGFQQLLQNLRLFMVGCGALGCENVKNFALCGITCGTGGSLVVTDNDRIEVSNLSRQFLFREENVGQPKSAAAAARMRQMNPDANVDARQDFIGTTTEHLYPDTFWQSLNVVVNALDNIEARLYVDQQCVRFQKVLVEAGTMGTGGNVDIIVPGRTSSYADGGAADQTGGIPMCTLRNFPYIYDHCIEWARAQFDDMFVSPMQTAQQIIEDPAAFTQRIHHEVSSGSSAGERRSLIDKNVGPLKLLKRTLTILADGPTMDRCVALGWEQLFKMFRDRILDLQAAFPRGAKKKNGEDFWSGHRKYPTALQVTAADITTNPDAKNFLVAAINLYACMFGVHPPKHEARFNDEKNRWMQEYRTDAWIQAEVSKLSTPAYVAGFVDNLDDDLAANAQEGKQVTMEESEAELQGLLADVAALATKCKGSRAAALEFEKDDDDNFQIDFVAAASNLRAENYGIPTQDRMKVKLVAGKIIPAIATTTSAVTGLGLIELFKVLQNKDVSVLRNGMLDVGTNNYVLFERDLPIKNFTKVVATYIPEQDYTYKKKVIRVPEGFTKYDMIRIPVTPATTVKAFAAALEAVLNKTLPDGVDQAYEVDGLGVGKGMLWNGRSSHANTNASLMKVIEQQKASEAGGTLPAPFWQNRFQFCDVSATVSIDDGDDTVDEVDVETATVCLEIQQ

[3] = biological target: AMP-activated protein kinase, AMPK (Homo sapiens) (UniProt P54646+O43741+P54619+Q9UGJ0+Q9Y478+Q13131+Q9UGI9); test: AMP-dependent Kinase enzyme assay. An in vitro enzyme assay that detects ADP turnover that is directly proportional to AMPK activity. This uses naive AMPK that is activated during the assay with MK-8722; type: functional; settings: 30 µM
[4] = biological target: Sialic acid-binding Ig-like lectin 9 (Homo sapiens) (UniProt Q9Y336); test: Hs-Siglec9 ALPHAscreen SOP 20170721; settings: 10 µM
Trypanosoma cruzi = test: Trypanosoma cruzi phosphomannomutase and mannose-1-phosphate guanylyltransferase assay; type: functional; settings: 10 µM
[5] = biological target: T2, Arginase-2, mitochondrial (Homo sapiens) (UniProt P78540); test: in vitro enzyme assay to detect the production of urea directly proportional to the activity of Arginase II; type: functional; settings: 33.3 µM; further: in the data most compounds retested in dose-response had high values
T2 sequence (whole entry): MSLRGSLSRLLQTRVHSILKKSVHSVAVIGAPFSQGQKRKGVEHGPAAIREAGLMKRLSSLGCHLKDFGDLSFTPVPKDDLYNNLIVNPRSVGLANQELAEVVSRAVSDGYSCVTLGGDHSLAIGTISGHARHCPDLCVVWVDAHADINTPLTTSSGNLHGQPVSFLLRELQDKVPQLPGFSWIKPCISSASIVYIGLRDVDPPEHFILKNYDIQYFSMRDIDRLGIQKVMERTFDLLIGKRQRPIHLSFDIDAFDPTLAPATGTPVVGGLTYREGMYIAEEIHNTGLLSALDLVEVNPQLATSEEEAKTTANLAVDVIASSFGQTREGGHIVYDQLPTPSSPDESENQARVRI

[6] = biological target: T3, Proteasome subunit beta (Trypanosoma cruzi) (UniProt O96673); test: Trypanosoma cruzi proteasome chymotrypsin-like activity (TcProtChymo) assay.; further: in the data most compounds retested in dose-response had high values; type: functional; settings: 9.37 µM
T3 sequence (whole entry): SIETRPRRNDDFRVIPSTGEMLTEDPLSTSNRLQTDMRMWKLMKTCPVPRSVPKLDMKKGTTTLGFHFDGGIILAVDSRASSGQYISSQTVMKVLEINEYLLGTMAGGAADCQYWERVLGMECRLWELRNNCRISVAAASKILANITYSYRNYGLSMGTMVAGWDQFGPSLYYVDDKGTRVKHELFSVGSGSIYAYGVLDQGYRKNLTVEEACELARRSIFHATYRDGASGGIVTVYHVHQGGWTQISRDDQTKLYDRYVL

Homo sapiens = species on record: Homo sapiens; test: To identify inhibition of the IFN signalling (Jak-Stat) pathway via expression of an eGFP reporter gene under the control of an IFN-stimulated response element (ISRE) containing MxA promoter.; type: functional; settings: 30 µM
[7] = biological target: T4, Tyrosyl-tRNA synthetase, putative (Trypanosoma cruzi (strain CL Brener)) (UniProt Q4DSP6); test: Trypanosoma cruzi tyrosyl tRNA synthetase (TcYRS) _High Tyrosine SOP; type: functional; settings: 30 µM; further: in the data most compounds retested in dose-response had high values
T4 sequence (whole entry): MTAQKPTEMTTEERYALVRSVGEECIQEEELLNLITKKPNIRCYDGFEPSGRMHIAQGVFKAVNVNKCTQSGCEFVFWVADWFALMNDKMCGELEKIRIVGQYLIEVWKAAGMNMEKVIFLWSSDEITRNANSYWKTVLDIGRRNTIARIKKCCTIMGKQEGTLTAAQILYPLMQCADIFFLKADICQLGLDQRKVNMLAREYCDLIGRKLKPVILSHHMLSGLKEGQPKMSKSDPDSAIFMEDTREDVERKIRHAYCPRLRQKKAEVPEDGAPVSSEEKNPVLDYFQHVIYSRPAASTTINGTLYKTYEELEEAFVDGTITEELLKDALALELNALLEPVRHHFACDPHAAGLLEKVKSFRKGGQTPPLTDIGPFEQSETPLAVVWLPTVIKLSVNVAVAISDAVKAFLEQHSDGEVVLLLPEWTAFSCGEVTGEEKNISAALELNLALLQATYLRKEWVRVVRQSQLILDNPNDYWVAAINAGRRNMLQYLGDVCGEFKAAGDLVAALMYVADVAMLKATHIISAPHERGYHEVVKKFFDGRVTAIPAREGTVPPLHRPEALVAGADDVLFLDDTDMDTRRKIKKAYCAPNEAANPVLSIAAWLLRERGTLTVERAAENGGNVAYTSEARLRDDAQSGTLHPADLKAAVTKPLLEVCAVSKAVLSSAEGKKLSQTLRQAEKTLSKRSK

[8] = biological target: T4, Tyrosyl-tRNA synthetase, putative (Trypanosoma cruzi (strain CL Brener)); test: Trypanosoma cruzi tyrosyl tRNA synthetase (TcYRS) SOP; type: functional; settings: 30 µM
[9] = biological target: Chromo domain-containing protein 1 (Saccharomyces cerevisiae (strain ATCC 204508 / S288c) (Baker's yeast)) (UniProt P32657); test: ScCHD-1 Enzyme Inhibition Assay; type: functional; settings: 30 µM; further: in the data most compounds retested in dose-response had high values
Chromo domain-containing protein 1 (Saccharomyces cerevisiae (strain ATCC 204508 / S288c) (Baker's yeast)), sequence (P32657 whole entry, the tested form may be a part): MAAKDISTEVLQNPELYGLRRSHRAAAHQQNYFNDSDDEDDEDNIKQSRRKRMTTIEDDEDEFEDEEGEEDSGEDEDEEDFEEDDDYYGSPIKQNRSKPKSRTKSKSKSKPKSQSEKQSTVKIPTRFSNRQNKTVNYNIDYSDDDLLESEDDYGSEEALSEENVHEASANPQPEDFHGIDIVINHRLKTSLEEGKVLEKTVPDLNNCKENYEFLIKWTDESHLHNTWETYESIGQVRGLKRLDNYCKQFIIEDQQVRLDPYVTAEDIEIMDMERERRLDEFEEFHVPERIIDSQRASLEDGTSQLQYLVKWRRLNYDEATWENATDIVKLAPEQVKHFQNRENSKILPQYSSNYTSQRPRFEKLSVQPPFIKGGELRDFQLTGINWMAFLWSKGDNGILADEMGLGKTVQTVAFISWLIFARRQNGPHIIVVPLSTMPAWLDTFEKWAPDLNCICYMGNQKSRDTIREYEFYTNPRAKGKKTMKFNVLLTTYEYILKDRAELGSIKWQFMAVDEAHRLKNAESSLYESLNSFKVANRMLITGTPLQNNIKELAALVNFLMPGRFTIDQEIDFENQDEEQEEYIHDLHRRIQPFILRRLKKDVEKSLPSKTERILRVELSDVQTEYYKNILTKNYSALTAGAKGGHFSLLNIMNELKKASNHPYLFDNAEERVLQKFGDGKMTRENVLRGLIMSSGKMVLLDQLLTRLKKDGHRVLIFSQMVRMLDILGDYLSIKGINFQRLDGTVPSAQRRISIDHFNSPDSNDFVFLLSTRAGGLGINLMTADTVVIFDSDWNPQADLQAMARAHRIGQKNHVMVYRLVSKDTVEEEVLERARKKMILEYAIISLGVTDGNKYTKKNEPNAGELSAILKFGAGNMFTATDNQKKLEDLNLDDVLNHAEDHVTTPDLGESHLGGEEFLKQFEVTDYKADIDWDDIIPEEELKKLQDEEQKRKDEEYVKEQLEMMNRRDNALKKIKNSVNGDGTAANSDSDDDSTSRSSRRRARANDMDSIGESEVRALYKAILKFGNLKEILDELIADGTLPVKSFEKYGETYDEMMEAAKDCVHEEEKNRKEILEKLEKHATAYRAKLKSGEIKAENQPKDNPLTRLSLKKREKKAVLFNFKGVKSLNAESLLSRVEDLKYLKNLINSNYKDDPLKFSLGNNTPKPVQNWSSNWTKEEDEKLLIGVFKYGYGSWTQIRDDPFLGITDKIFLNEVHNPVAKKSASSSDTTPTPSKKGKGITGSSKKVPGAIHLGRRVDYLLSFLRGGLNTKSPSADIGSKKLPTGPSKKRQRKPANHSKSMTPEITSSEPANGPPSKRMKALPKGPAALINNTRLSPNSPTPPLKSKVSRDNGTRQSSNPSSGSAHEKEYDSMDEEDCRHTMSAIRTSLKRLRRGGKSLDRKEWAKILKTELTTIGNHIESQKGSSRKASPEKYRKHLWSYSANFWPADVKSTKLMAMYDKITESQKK

Sialic acid-binding Ig-like lectin 9 (Homo sapiens), sequence (Q9Y336 whole entry): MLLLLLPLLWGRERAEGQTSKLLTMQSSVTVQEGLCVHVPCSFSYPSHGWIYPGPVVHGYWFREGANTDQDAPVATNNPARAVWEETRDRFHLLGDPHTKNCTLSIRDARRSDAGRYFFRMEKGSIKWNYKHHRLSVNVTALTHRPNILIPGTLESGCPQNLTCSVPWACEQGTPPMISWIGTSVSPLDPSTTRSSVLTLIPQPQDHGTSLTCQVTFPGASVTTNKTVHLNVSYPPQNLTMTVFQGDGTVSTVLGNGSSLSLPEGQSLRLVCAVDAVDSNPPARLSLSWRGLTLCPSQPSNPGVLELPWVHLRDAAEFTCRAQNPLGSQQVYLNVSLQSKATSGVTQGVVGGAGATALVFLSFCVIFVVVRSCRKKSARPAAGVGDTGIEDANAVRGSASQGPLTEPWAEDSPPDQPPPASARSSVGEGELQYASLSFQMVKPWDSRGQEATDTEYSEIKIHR
Protein translocase subunit SecA (Escherichia coli (strain K12)), sequence (P10408 whole entry): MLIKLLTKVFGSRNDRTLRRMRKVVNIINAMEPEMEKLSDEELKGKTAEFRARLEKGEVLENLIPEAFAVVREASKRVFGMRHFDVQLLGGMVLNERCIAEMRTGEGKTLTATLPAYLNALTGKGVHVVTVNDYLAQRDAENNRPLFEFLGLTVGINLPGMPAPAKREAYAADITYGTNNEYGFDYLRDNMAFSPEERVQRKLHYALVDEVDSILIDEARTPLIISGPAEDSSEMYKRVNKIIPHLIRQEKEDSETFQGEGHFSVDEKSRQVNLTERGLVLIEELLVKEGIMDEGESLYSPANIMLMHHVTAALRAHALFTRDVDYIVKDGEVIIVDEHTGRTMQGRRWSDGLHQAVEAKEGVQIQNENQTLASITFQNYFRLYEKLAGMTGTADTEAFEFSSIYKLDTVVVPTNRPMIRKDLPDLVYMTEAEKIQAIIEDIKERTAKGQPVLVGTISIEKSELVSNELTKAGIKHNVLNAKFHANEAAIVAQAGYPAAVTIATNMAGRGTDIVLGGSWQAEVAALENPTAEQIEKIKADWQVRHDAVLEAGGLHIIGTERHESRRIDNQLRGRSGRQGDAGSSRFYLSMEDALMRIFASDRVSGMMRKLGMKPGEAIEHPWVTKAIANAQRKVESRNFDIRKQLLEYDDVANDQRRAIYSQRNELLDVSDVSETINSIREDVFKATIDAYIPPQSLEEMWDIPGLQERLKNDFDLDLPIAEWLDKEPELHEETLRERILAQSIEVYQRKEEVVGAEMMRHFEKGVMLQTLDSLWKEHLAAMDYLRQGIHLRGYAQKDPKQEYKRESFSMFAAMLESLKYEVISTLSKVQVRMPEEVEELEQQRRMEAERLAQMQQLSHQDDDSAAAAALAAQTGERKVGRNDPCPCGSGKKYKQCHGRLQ

| Compound | Percent Effect [1] [%] | Percent Effect [2] [%] | Percent Effect [3] [%] | Percent Effect [4] [%] | Percent Effect (Trypanosoma cruzi) [%] | Percent Effect [5] [%] | Percent Effect [6] [%] | Percent Effect (Homo sapiens) [%] | Percent Effect [7] [%] | Percent Effect [8] [%] | Percent Effect [9] [%] |
| --- | --- | --- | --- | --- | --- | --- | --- | --- | --- | --- | --- |
| CCc1nc(CN2CCCC(NCc3cnn(C(C)(C)C)c3)C2)no1 (configuration not stated) | -2.85 | 2.53 | -0.494 | 3.84 | -1.6 | -1.52 | 6.63 | 14.9 | -1.48 | -1.27 | -0.901 |
| COCCOCC(=O)Nc1ccc(Br)cc1F | -4.21 | 10.5 | -1.83 | 4.08 | 3.8 | -5.92 | 1.63 | 9.23 | 1.06 | 7.79 | -2.27 |
| c1cc(-c2cnccn2)cc(-c2ccn(CCN3CCCC3)n2)c1 | -2.8 | -21.6 | 3.09 | 2.06 | -1.54 | -10.9 | 6.9 | 0.332 | 14.3 | 7.32 | -0.216 |
| CC(C)c1nc(C(=O)N2CCOCC2CC(=O)c2ccco2)c[nH]1 (configuration not stated) | 2.93 | -2.63 | 4.64 | 2.67 | 0.682 | 0 | 8.92 | -8.33 | 5.32 | 0 | 1.37 |
| O=C(N1CCCC1)N1CCO[C@H]2[C@@H](Oc3ccccn3)CC[C@@H]21 | 0.00913 | 2.67 | 13.9 | -0.922 | -4.92 | 4.43 | -1.85 | 12.7 | 4.25 | 3.85 | 1.67 |
| NC(=O)C1CCN(c2nc3nccc(-c4ccccc4)c3c(=O)[nH]2)CC1 | -4.01 | 2.74 | -6.46 | 3.02 | 6.75 | -7.19 | 14.8 | 5.49 | 1.04 | 6.17 | -5.09 |
| COCCn1c2c(ccc1=O)CC(NS(C)(=O)=O)CC2 (configuration not stated) | -3.49 | 13.3 | -2.12 | -9.48 | -7.68 | -1.63 | -1.15 | 10.7 | 0 | 3.85 | -4.29 |
| CCNc1cc2c(nn1)CCN(C(=O)CC1CCCCC1)C2 | -8.49 | 12.7 | 0.0974 | 9.47 | 1.42 | 3.04 | -0.0819 | -11.3 | 16.3 | 8.86 | -8.44 |
| Cc1cnc(CN(Cc2ccccc2)CC(O)c2cccs2)cn1 (configuration not stated) | 0.271 | 5.41 | -2.24 | 20.3 | 6.35 | 41.9 | 0.772 | 5.39 | -3.23 | 6.17 | -11.6 |
| Cc1noc(CCCC(=O)NC(C)c2cccnc2)n1 (configuration not stated) | 0.699 | 13.2 | 0.237 | 0.605 | -5.83 | 5.75 | 8.86 | 21.4 | 8.33 | 12.2 | -6.49 |
| CC(C)(C)c1nc(CN2CCCC2Cn2cccn2)no1 (configuration not stated) | -1.54 | 26 | -0.88 | -2.85 | 2.81 | 6.41 | 17.7 | 18.5 | 12.6 | 26.8 | -9.21 |
| c1ccc2oc(CCCN3CCCC3Cn3cncn3)nc2c1 (configuration not stated) | -1.49 | 0 | 0.485 | 12.2 | -1.02 | 3.51 | 5.92 | 13.6 | 7.92 | 6.1 | 7.47 |
| CC(=O)N(Cc1noc(C)n1)C1CCN(Cc2ccon2)C1 (configuration not stated) | -2.71 | 21.5 | -1.98 | -4.08 | 1.13 | -3.66 | 22.3 | 10.2 | 3.12 | 15.2 | 52.1 |
| CCCn1cc(C(=O)N(C)Cc2nc(-c3ccccn3)no2)c(C)n1 | -2.06 | 5.33 | -2.74 | 4.11 | -2.43 | 4.69 | 18.8 | 17 | 6.01 | 13.6 | -5.18 |
| Cc1cc(CN2CCN(C(=O)Nc3cccnc3)CC2)on1 | -2.38 | 15.8 | -3.05 | 8.98 | -2.63 | 4.6 | 4.51 | -11.1 | 6.37 | 17.1 | -2.69 |
| Cc1cccc(CNCc2c(C(C)C)nn(C)c2N2CCOCC2)n1 | -1.17 | 5.48 | -18.3 | -6.47 | -1.57 | -8.64 | 5.68 | -8.24 | 2.15 | 5 | -2.13 |
| CNc1nc2c(s1)C(c1c(Cl)cccc1Cl)CC(=O)N2 (configuration not stated) | 2.52 | 5.26 | -467 | 4.3 | 0.682 | 0 | 17 | 4.23 | -10.6 | -10.4 | -2.54 |
| COc1ccc(C(=O)N2CCCCC2c2nc(C)cs2)nn1 (configuration not stated) | -4.04 | 2.6 | -3.01 | 4.77 | 10.3 | 3.2 | -4.39 | 7.94 | 5.83 | 14.6 | 69.5 |
| Cc1nccc(CNC(=O)NCCOc2ccc(F)c(F)c2)n1 | -4.87 | 0 | -0.557 | 27.5 | 4.25 | -1.43 | 14.8 | 8.46 | 4.76 | 9.76 | -9.47 |
| CN1CCCC(Cc2ccnc3ccncc23)CC1 (configuration not stated) | -5.09 | -1.35 | 2.02 | 0.644 | -0.988 | -2.09 | -0.312 | 3.76 | 2.15 | -1.3 | 4.65 |
| CS(=O)(=O)NCc1n[nH]c2c1CCN(C(=O)c1ccsc1)C2 | -4.91 | 0 | 2.22 | -3.92 | -3.48 | -59.7 | 10.9 | 5.55 | -2.08 | 0 | -5 |
| CC(O)CN1CCN(C(=O)c2cccc(CC#N)c2)CC1 (configuration not stated) | -0.303 | 23.4 | -4.34 | -2.88 | 0.749 | 3.92 | 12.7 | 27 | 6.8 | 2.44 | -4.3 |
